This is a sample that favours compounds with a hit; in the whole collection about 1.5% have one here.
APEX1 inh: blocks human APE1 abasic DNA cleavage; P27695; recombinant APE1, TAMRA/BHQ-2 abasic DNA cleavage fluorescence; Potency, µM (top dose mostly 65.8 µM), for inactives: at the top dose activity change, negative = inhibition, actives largely listed as inhibitors; 350,000 compounds, 0.35% hits; AID 2517;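 also: potency is read from the fitted curve at half-maximal effect; plate controls were vehicle for no effect and reference inhibitor for full effect; nearly all actives have a fitted effect of over 55% in size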
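Enzyme (0.75 nM final) and test compound are incubated 15 min at room temperature before adding 50 nM quenched THF abasic-site duplex. Cleavage dequenches TAMRA, followed at 525/598 nm over three reads one minute apart.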
BLM helicase inh: blocks DNA unwinding by human BLM helicase. Potency, µM (doses to about 56.1 µM), for inactives: at the highest dose activity change, negative = inhibition, most hits filed as inhibitors. recombinant BLM DNA unwinding, fluorescence dequenching. P54132. 350,000 compounds, 0.2% hits;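 also: potency is read from the fitted curve at half-maximal effect; plate controls were vehicle for no effect and no enzyme for full effect; nearly all actives have a fitted effect of over 35% in size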
GCN5L2 inh: blocks human GCN5L2 histone acetyltransferase; Q92830; GCN5L2 HAT assay, ThioGlo1 CoA-SH fluorescence; Potency, µM (doses to about 58.9 µM), for the others: top-dose activity change, negative = inhibition, actives largely listed as inhibitors; 390,000 compounds, 0.21% hits; also: potency is read from the fitted curve at half-maximal effect
Target sequence (Q92830 whole entry, looked up): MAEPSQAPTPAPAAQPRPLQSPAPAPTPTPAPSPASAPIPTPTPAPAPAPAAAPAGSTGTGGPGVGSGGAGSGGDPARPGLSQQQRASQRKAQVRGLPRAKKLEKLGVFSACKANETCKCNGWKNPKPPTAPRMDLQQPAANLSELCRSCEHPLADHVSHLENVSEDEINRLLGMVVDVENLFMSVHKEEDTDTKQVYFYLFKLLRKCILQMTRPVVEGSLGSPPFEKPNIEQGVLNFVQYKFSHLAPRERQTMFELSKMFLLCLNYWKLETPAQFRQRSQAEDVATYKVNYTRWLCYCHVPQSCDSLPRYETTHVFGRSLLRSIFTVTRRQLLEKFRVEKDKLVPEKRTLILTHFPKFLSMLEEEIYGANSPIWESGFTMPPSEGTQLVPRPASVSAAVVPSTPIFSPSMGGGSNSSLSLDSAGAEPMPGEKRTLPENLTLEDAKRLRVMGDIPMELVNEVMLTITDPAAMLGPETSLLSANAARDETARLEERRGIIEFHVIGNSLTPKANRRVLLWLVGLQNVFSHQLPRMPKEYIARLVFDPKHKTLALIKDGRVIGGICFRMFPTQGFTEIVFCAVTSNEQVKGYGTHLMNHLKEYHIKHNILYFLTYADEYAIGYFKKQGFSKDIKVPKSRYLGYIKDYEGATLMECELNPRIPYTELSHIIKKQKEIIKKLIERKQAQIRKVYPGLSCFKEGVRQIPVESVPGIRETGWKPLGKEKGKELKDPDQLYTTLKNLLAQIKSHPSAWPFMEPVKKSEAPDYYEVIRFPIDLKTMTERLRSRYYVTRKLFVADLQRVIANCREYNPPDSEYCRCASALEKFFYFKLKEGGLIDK
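Titration-based screen in which CoA formation is detected via maleimide probe ThioGlo1 (50uM) turning fluorescent on thiol reaction; substrates H3(1-25) 75uM and acetyl-CoA 70uM, GCN5L2 20nM, 20 min incubation at room temperature.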
FEN1 inhibitor: blocks human flap endonuclease 1 | Potency, µM (titrated, usually from 114 µM), for the others: top-dose activity change, negative = inhibition, actives largely listed as inhibitors | 390,000 compounds, 0.35% hits | AID 588795 | P39748 | Recombinant FEN1 flap cleavage, fluorescence, 15 min; also: potency is read from the fitted curve at half-maximal effect; nearly all actives have a fitted effect of over 65% in size
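Nuclease activity of 10 nM FEN1 was measured after 15 min of room-temperature exposure to titrated compounds, by adding 50 nM flap substrate and reading plates at 0 and 15 min.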
PI5P4Ka inh: inhibitors of human PI5P4K alpha; max response, %; P48426; PI5P4Kalpha enzyme, ADP-Glo luminescence, 60 min; hits give low values; AID 652105; 330,000 compounds, 1.2% hits; active = max response of -50% or lower; inconclusive = between -30% and -50%; inactive = -30% or higher; also: value at the top dose of about 77 µM
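Human PI5P4Kalpha with substrate in 0.038 M HEPES pH 7.4, 0.28 mM EGTA, 0.1% CHAPS, 5% DMSO; reaction started with 5 microM ATP (final), 60 min at room temperature. ADP formed read by ADP-Glo luminescence.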
RECQ1 inh-1: blocks DNA unwinding by human RECQ1 | 240,000 compounds, 0.54% hits | Potency, µM (series often up to 57.3 µM), inactives show top-dose activity, negative = inhibition, actives largely listed as inhibitors | RECQ1 DNA unwinding, red fluorescence kinetic read | P46063 | AID 2549;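 also: potency is read from the fitted curve at half-maximal effect; plate controls were vehicle for no effect and no enzyme for full effect; nearly all actives have a fitted effect of over 30% in size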
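50 nM RECQ1T1 preincubated 15 min with compound in Tris pH 8.0 buffer with MgCl2, DTT, Tween-20 and 2.5 ug/ml poly(dI-dC); started with 200 nM TAMRA/BHQ-2 forked duplex and 2 mM ATP. Unwinding read as fluorescence (525/598 nm), two reads 2 h apart.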
RECQ1 inh conf: confirmation of human RECQ1 helicase inhibitors. shares compounds with RECQ1 inh-1. RECQ1 helicase DNA unwinding, fluorescence. Potency, µM (titrated, usually from 229 µM), inactives show at the top dose activity change, negative = inhibition, most hits filed as inhibitors. 610 compounds, 28% hits; also: potency is read from the fitted curve at half-maximal effect; nearly all actives have a fitted effect of over 45% in size
RECQ1 ADP FP: ADP displacement flagged in RECQ1 inhibitor counter-screen | shares compounds with RECQ1 inh-1 | ADP fluorescence polarization displacement counterscreen | Potency, µM (top dose mostly 228 µM), without a hit: at the top dose activity change, negative = inhibition, actives largely listed as inhibitors | 530 compounds, 27% hits | AID 2711; also: potency is read from the fitted curve at half-maximal effect; nearly all actives have a fitted effect of over 45% in size
RECQ1 inh-2: confirmation of human RECQ1 helicase inhibitors; Potency, µM (highest dose often 119 µM), inactives show top-dose activity, negative = inhibition, actives largely listed as inhibitors; shares compounds with RECQ1 inh-1; AID 504841; recombinant RECQ1 DNA unwinding, red fluorescence; 1,100 compounds, 15% hits; also: potency is read from the fitted curve at half-maximal effect; nearly all actives have a fitted effect of over 50% in size
* hit, by the source's call; i = inactive; ? = inconclusive; . = no result given; [ ] = remark or other dose. Unless noted, calls follow the shape of the dose curve; as a rule, active = well fitted curve in the direction sought with a large enough effect; inconclusive = small, poorly fitted or top-dose-only effect, or another doubt; inactive = no such curve, though single readings can be large; an effect the other way counts as inactive or inconclusive. Unless noted, % is scaled to controls: 0 for no effect and ±100 for the full control effect.

SMILES	APEX1 inh	BLM helicase inh	GCN5L2 inh	FEN1 inhibitor	PI5P4Ka inh	RECQ1 inh-1	RECQ1 inh-2	others
Cc1c(C(=O)Nc2ccc(N3CCOCC3)cc2)oc2ccccc12	8%	-4%	-12%	-10%	-1	i	.
Cc1ccc(S(=O)(=O)c2cc(Nc3ccccc3)ccc2O)cc1	-18%	.	-4%	?	-6	.	.
Cc1cccc(N2CCN(S(=O)(=O)c3ccc4c(c3)CCN4C(=O)CCC(=O)O)CC2C)c1 (stereo not drawn)	-4%	-5%	-2%	?	3	-8%	.	RECQ1 inh conf=?;RECQ1 ADP FP=?
Cc1ccc(-c2nc3cc(Cl)ccc3o2)cc1NC(=O)COc1ccccc1C	.	.	.	-26%	.	.	.
Cc1cc(C(=O)Nn2c(C3CCCCC3)nc3ccccc3c2=O)ccc1[N+](=O)[O-]	-6%	-7%	-2%	-14%	0	25µM*	-11%
O=C1C2CCCCN2C(=O)N1CCCCN1CCN(c2cccc(Cl)c2)CC1 (stereo not drawn)	2%	0%	3%	0%	-3	.	.
O=C(CNC(=O)c1ccco1)N/N=C/c1ccc(O)c([N+](=O)[O-])c1	-1%	4%	-6%	-17%	-27	-3%	.
CC(C)CC(CSc1ccc(Br)cc1)N1CCN(CCc2ccccc2)CCC1=O (stereo not drawn)	14%	-7%	.	?	.	-5%	.
CCN1C(=O)C(CC(=O)Nc2ccc(F)cc2)N(CCc2ccc(OC)cc2)C1=S (stereo not drawn)	-7%	-13%	-8%	-10%	5	22µM*	-17%
Cc1nn(Cc2ccc(F)cc2)c(C)c1NC(=O)c1cc(-c2ccco2)on1	-23%	-7%	4%	-11%	.	?	?
O=C(C[n+]1ccncc1)c1ccc2ccccc2c1	.	.	.	1%	.	.	.
CCOC(=O)c1c(NC(=O)/C=C/C(=O)O)sc(C)c1-c1ccc(C(C)(C)C)cc1	8%	-12%	?	-33%	-3	?	50µM*
COc1cc(/C=C2\SC(N)=NC2=O)ccc1OCC(=O)Nc1ccccc1C	8%	.	-20%	?	-10	.	.
CCCCNC(=O)[C@@H]1CC=C[C@@H]2CCN(Cc3ccc(OC)c(OC)c3)C(=O)[C@@H]21	.	.	.	8%	.	.	.
O=C(CN1C(=O)/C(=C/c2ccco2)SC1=S)Nc1ccc(O)c(C(=O)O)c1	-28%	-8%	-35%	?	?	.	.
CC(=O)Nc1ccc(Nc2nc(Nc3ccc(Cl)cc3)nc(N3CCOCC3)n2)cc1	.	.	.	-3%	.	.	.	RECQ1 inh conf=-6%[69.1 µM]
COc1cc(C2CC(=O)N3CN(c4ccccc4C)CSC3=C2C#N)cc(OC)c1OC (stereo not drawn)	16%	-11%	?	.	.	-4%	.
Cn1c(/C=C/c2ccccc2)nc2ccccc21	2%	0%	-5%	6%	?	-4%	.
Cc1c2c(=O)n(-c3nc4ccccc4s3)nc-2cc(O)n1Cc1ccccc1	?	16µM*	?	?	-78*	22µM*	-6%	RECQ1 inh conf=45µM*;RECQ1 ADP FP=48%[91.9 µM]
COC(=O)c1sc2ccccc2c1NC(=O)c1ccc(S(=O)(=O)N2CC(C)CC(C)C2)cc1 (stereo not drawn)	1%	4%	53%	-5%	12	-2%	.	RECQ1 inh conf=13%;RECQ1 ADP FP=-15%
CCc1cccc2cc(C(O)CNC(C)(C)C)oc12 (stereo not drawn)	19%	1%	1%	.	.	10%	.
COc1ccc(OC)c(-c2c3cc(O)c(=O)cc-3oc3cc(O)c(O)cc23)c1	32µM*	28µM*	?	13µM*	-101*	35µM*	40µM*
CCCCCCNc1ccc(/C=C/c2ccnc3ccccc23)cc1	.	.	.	-17%	.	.	.
CCC1=Nc2cc(C(=O)NCc3ccco3)ccc2Sc2ccccc21	4%	-9%	-10%	-7%	-20	1%	.
Cc1ccc(-c2cc(C(=O)N/N=C/c3c[nH]c4ccccc34)[nH]n2)cc1	?	0%	-10%	-11%	8	-15%	.
COc1cc(Br)c(CCNC(=O)c2ccco2)cc1OC	20%	-2%	-15%	0%	2	?	-8%
C=CCn1c(C)cc(C(=O)Cn2ncc(Cl)c(Cl)c2=O)c1C	?	-24%	-24%	-12%	-72*	10µM*	-22%
O=C(O)c1cccc(N/N=C/c2ccc(OC(F)(F)F)cc2)c1	35%	1%	21%	15%	5	.	.
CCCc1cc2c(c(=O)o1)C(O)C1OC1C2=O (stereo not drawn)	4%[12.4 µM]	2%[12.4 µM]	.	.	.	-14%[11.5 µM]	.
